From PubChem BioAssay come the findings set out here.

Active and inactive are the calls of the source.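 The calls were made as follows: active = viability at or below 10% of carrier control in both of two separate runs; inconclusive = viability at or below 10% in only one of the two runs; inactive = the rest.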

The test in a line: reduced viability of SK-BR-3 breast cancer cells – cell-based, 24 h, human, pilot screen (AID 572).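 Also: compound exposure lasted between 18 and 24 h rather than exactly 24 h; 100% = carrier-treated control wells.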 The note with it: SK-BR-3 viability, CellTiter-Glo luminescence, at 10 µM, active compounds read low.
With `COc1ccc(C2=CC(=O)OC3(CCCCC3)O2)cc1`, the viability was 97% (inactive). On to `CCCCNC(=O)c1nnn(-c2ccccc2)c1N`, for which the viability is 88% (inactive). Regarding `Cc1ccc(Nc2nc(Oc3ccc(=O)[nH]n3)nc(N(C)C)n2)cc1`, the viability is 81% (inactive).

`CN(C(=O)C1CCOC1)c1nnc(-c2cccnc2)s1` (stereo not drawn): the viability is 92% (inactive). The value for `NS(=O)(=O)c1cc2c(cc1Cl)NC=NS2(=O)=O` was 104% (inactive); that for `COc1cccc(NC(=O)COC(=O)c2cccnc2)c1` was 91% (inactive); that for `CCN=C1SC(CC(=O)Nc2ccccc2OCC)C(=O)N1CC` (stereo not drawn) was 96% (inactive). Consider `O=S(=O)(NC1CCCCC1NS(=O)(=O)c1ccc(F)cc1)c1ccc(F)cc1` (stereo not drawn), for which the viability was 106% (inactive). On to `CCn1cnc2sc(C(=O)Nc3ccc4c(c3)OCO4)c(C)c2c1=O`, for which the viability was 107% (inactive). Regarding `O=C1C2CCCN2C(c2ccccc2)N1c1ccc(Cl)cc1` (stereo not drawn), the viability was 110% (inactive). As to `CNc1nnc(-c2cccc(N(C)C)c2)s1`, the viability is 111% (inactive).

For the compound `COC(=O)Cc1c(C)nc2nc[nH]n2c1=O`, the viability is 88% (inactive). Take `CCC(c1nnc(SCC(=O)Nc2ccc(C(=O)Nc3ccccc3OC)cc2)o1)N(C)C` (stereo not drawn): the viability is 65% (inactive).

On to `CC1Oc2ccccc2N(Cc2ccccc2Cl)C1=O` (stereo not drawn), for which the viability was 77% (inactive). Take `CCn1cc(C(=O)O)c(=O)c2ccc(C)nc21`: the viability is 106% (inactive).

`COc1ccccc1NC(=O)Cc1noc(CSc2cc(C)c3ccccc3n2)n1`: the viability is 104% (inactive). Consider `CC(COc1ccccc1)N(CCCl)Cc1ccccc1` (stereo not drawn), for which the viability is 107% (inactive). Turning to `O=C(c1cnc2sccn2c1=O)N1CCc2ccccc2C1`, the viability is 95% (inactive).
